Measurements reported in PubChem BioAssay.
Activity calls are given as the source filed them.

Legend:
[1] = optical density shifts of acrAB sulA E. coli – strain DRC41, OD650, 48 h, E. coli filamentation inducer project, primary screen (AID 1152); settings: higher = more signal, called active from +8 up or from −8 down;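 note: E. coli MC1000 strain DRC41 lacking acrAB efflux pump and sulA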
[2] = probe aLefty1 binding on compound microarray – biochemical, small-molecule microarray, 635/667 nm fluorescence, primary screen (AID 1153); settings: higher = more signal;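 note: score merges spot fluorescence with signal-to-noise ratio from the scanned slide images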
[3] = plasmodial surface anion channel blockers, osmotic lysis – cell-based, P. falciparum Indochina, OD700, 1 h, primary screen (AID 1154); settings: P. falciparum Indochina infected RBC osmotic lysis, higher = more signal, called active from +8 up or from −8 down
[4] = plasmodial surface anion channel blockers, osmotic lysis – cell-based, P. falciparum Indochina, OD700, 2 h, primary screen (AID 1155);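 note: lysis reports solute entry through the parasite surface anion channel PSAC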; settings: P. falciparum Indochina infected erythrocytes, higher = more signal, called active from +8 up or from −8 down
[5] = changes in parasitized red cell lysis, either direction – P. falciparum Indochina, OD700, 3 h, PSAC antagonist project, primary screen (AID 1156); settings: P. falciparum-infected erythrocytes, osmotic lysis, higher = more signal, called active from +8 up or from −8 down
[6] = plasmodial surface anion channel blockers, osmotic lysis – cell-based, P. falciparum Indochina, OD700, 18 h, primary screen (AID 1157); settings: P. falciparum Indochina infected erythrocytes, osmotic lysis OD700, 18 h; higher = more signal, called active from +8 up or from −8 down
[7] = S6 kinase pathway phospho-S6 level changes – cell-based, A549, cytoblot, luminescence, serum-stimulated, primary screen (AID 1158); settings: 5 h, higher = more signal;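 note: serum-stimulated A549 lung adenocarcinoma cells; signal is phosphorylated S6 detected by cytoblot immunostaining with HRP secondary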
[8] = target: NADPH oxidase 2 (Homo sapiens) (UniProt P04839); test: compounds shifting NOX2 Amplex Red fluorescence – cell-based, HEK293-NOX2, PMA-stimulated, NOX inhibitor project, primary screen (AID 1159); settings: 45 min, higher = more signal, called active from +8 up or from −8 down; note: test concentration not given here
[9] = target: NADPH oxidase 4 (Homo sapiens) (UniProt Q9NPH5); test: compounds shifting NOX4 Amplex Red fluorescence – cell-based, HEK293-NOX4, tetracycline-induced, NOX inhibitor project, primary screen (AID 1160); settings: HEK293-NOX4, Amplex Red H2O2 fluorescence, 45 min; higher = more signal, called active from +8 up or from −8 down
[10] = target: NADPH oxidase 5 (Homo sapiens) (UniProt Q96PH1); test: compounds shifting NOX5 Amplex Red fluorescence – cell-based, HEK293-NOX5, NOX inhibitor project, primary screen (AID 1161); settings: HEK293-NOX5, ionomycin, 45 min, higher = more signal
[11] = compound effects on lung adenocarcinoma cell viability – A549, calcein-AM fluorescence, 48 h, basal, profiling panel (AID 1162); settings: higher = more signal; note: test concentration not given here
[12] = compound effects on differentiated 3T3-L1 adipocyte viability – cell-based, 3T3-L1 adipocytes, calcein-AM fluorescence, 48 h, basal, profiling panel (AID 1163); settings: 3T3-L1 adipocytes viability, higher = more signal; note: test concentration not given here
[13] = compound effects on hepatocellular carcinoma cell viability – HepG2, calcein-AM fluorescence, 48 h, basal, profiling panel (AID 1164); settings: higher = more signal; note: test concentration not given here
[14] = compound effects on multiple myeloma cell viability – MM1S, calcein-AM fluorescence, 48 h, basal, profiling panel (AID 1165); settings: higher = more signal;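 note: viability of MM1S multiple myeloma cells under basal unstimulated conditions; test concentration not given here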
[15] = calcein-AM signal in unstimulated myeloma cells – cell-based, calcein-AM fluorescence, 48 h, PK04 Diversity Set, profiling panel (AID 1166); settings: RPMI8226 myeloma viability, higher = more signal;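 note: cells grown under basal conditions without added stimulus; test concentration not given here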
[16] = JC-1 mitochondrial signal, unstimulated HepG2 cells – cell-based, JC-1 fluorescence, 24 h, 100 nL compound, profiling panel (AID 1167); settings: HepG2 mitochondrial potential, higher = more signal; note: test concentration not given here
[17] = JC-1 mitochondrial signal, unstimulated adipocytes – cell-based, JC-1 fluorescence, 3T3-L1 adipocytes, 24 h, 100 nL compound, profiling panel (AID 1168); settings: JC-1 mitochondrial fluorescence, higher = more signal, called active from +8 up or from −8 down; note: test concentration not given here
[18] = JC-1 mitochondrial signal, unstimulated myeloma cells – cell-based, JC-1 fluorescence, RPMI8226, 24 h, 100 nL compound, profiling panel (AID 1169); settings: JC-1 mitochondrial potential fluorescence, higher = more signal; note: test concentration not given here
[19] = JC-1 mitochondrial signal, unstimulated MM1S myeloma – cell-based, JC-1 fluorescence, 24 h, 100 nL compound, profiling panel (AID 1170); settings: MM1S mitochondrial potential, higher = more signal; note: test concentration not given here
[20] = resazurin metabolic signal in A549 cells – cell-based, resazurin fluorescence, 24 h, PK04 Diversity Set, profiling panel (AID 1171); settings: A549 viability, higher = more signal, called active from +8 up or from −8 down; note: test concentration not given here

NADPH oxidase 5 (Homo sapiens), sequence (Q96PH1 whole entry, looked up): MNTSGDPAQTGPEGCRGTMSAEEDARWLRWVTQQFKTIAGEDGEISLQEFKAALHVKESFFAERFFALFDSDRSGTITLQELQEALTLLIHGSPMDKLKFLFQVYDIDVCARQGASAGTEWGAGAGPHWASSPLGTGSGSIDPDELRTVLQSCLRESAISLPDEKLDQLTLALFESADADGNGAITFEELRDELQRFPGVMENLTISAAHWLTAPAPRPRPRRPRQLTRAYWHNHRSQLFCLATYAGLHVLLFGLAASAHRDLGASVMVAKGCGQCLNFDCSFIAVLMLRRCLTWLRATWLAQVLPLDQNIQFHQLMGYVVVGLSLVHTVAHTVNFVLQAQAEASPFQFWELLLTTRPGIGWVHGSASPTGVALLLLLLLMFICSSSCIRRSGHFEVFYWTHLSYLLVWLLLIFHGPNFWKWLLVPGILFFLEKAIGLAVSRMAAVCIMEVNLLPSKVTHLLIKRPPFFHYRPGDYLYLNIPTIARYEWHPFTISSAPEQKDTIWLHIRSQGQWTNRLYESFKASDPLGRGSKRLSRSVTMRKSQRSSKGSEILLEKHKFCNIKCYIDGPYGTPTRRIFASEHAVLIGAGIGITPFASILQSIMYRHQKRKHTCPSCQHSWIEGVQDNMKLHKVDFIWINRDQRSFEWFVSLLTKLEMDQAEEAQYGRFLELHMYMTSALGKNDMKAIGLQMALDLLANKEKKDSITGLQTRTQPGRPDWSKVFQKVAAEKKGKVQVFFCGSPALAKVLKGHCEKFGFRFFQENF
NADPH oxidase 2 (Homo sapiens), sequence (P04839 whole entry, looked up): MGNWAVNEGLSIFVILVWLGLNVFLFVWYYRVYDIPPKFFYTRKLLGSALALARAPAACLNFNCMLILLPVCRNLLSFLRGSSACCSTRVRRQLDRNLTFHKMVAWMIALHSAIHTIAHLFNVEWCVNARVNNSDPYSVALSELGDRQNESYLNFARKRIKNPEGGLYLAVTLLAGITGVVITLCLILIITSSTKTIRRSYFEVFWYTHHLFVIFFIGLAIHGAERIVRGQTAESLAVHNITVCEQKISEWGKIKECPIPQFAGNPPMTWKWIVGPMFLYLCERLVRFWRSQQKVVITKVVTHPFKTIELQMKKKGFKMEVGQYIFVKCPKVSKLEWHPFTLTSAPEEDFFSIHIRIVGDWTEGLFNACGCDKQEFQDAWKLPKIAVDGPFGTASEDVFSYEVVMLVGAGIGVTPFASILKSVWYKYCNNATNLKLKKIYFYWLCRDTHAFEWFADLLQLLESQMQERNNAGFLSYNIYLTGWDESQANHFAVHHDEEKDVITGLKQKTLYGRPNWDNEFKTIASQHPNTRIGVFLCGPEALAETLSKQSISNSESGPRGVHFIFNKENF
NADPH oxidase 4 (Homo sapiens), sequence (Q9NPH5 whole entry, looked up): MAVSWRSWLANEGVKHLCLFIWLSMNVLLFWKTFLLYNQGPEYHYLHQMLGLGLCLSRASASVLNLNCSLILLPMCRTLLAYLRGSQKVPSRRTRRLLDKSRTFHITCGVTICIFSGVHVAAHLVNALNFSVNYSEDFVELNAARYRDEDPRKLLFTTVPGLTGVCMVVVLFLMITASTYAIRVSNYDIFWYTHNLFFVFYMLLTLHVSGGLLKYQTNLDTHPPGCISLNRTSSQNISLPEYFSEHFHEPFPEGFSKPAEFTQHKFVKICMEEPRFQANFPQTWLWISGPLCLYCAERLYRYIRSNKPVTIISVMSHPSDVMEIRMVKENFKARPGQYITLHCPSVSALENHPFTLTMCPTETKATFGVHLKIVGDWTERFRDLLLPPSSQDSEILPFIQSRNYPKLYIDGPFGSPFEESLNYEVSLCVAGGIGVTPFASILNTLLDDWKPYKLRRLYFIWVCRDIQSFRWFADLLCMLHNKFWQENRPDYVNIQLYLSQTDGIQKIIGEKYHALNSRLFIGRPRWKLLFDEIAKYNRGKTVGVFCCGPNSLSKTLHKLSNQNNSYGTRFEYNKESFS

Row | SMILES | z-score [1] | composite z-score [2] | z-score [3] | z-score [4] | z-score [5] | z-score [6] | z-score [7] | z-score [8] | z-score [9] | z-score [10] | z-score [11] | z-score [12] | z-score [13] | z-score [14] | z-score [15] | z-score [16] | z-score [17] | z-score [18] | z-score [19] | z-score [20]
1 | C=CCOC(=O)[C@H]1[C@@H]2C(=O)O[C@@H](c3ccccc3)[C@@H](c3ccccc3)N2[C@@H](c2ccc(OCCOC(=O)[C@H]3C[C@H]4C(=O)N[C@@H](Cc5ccccc5)C(=O)N4[C@H]3c3cccc(OCCO)c3)cc2)[C@]12C(=O)Nc1ccc(I)cc12 | -0.386 (inactive) | 1.29 | 0.977 (inactive) | 0.856 (inactive) | -0.874 (inactive) | 0.84 (inactive) | -0.28 | 2.07 (inactive) | 1.35 (inactive) | 1.52 | -0.894 | -0.532 | 0.933 | -0.234 | -0.766 | -1.54 | -0.346 (inactive) | -0.713 | -1.41 | -0.461 (inactive)
2 | CC(C)C[C@@H]1NC(=O)[C@H]2C[C@@H](C(=O)NCCCCCC[N+](C)(C)C)[C@@H](c3cccc(OCCO)c3)N2C1=O | 0.898 (inactive) | -0.64 | 6.18 (inactive) | 0.596 (inactive) | 0.853 (inactive) | 0.251 (inactive) | -0.214 | 1.67 (inactive) | 0.95 (inactive) | 1.3 | -0.53 | 0.282 | 0.0659 | -0.804 | -0.0361 | -0.474 | 0.0908 (inactive) | -0.271 | -0.34 | 1.24 (inactive)
3 | CC(C)(C)OC(=O)CC[C@@]1(C(=O)O)N=C(c2ccc(OCCCO)cc2)O[C@@H]1c1ccccc1 | 0.0442 (inactive) | 0.284 | 6.52 (inactive) | 0.0947 (inactive) | -0.819 (inactive) | 0.0734 (inactive) | -0.407 | 0.104 (inactive) | 1.27 (inactive) | 0.548 | -0.662 | -0.982 | -0.289 | -0.764 | 0.335 | -0.602 | -0.445 (inactive) | 0.855 | -0.939 | 0.477 (inactive)
4 | CCOC(=O)[C@@H]1[C@@H]2C(=O)N(CC)C(=O)[C@@H]2C[C@@H]1Sc1ccccc1 | -0.785 (inactive) | -0.247 | 1.44 (inactive) | 1.16 (inactive) | -0.245 (inactive) | 0.905 (inactive) | -0.502 | -2.32 (inactive) | -4.05 (inactive) | -0.796 | -0.992 | -1.04 | -0.971 | -0.223 | -0.0967 | -0.644 | 0.186 (inactive) | -0.28 | -1.29 | 1.06 (inactive)
5 | [N-]=[N+]=NCc1ccccc1C[C@]1(C(=O)NCC(O)CO)N=C(c2ccc(OCCCO)cc2)O[C@H]1c1ccccc1CN=[N+]=[N-] (stereo not given in full) | -0.0074 (inactive) | 0.865 | 19.3 (active) | 2.49 (inactive) | 1.81 (inactive) | -0.481 (inactive) | 1.67 | -1.97 (inactive) | -2.19 (inactive) | -1.41 | -0.905 | 1.01 | -0.426 | -2.3 | -2.6 | 0.136 | -0.323 (inactive) | -1.02 | -0.555 | -0.402 (inactive)
6 | COc1ccc(C(O)C2C=CC3C(=O)N(c4ccccc4)C(=O)C3N2Nc2ccccc2)cc1OCc1ccccc1 (stereo not given) | -1.1 (inactive) | 0.0924 | 3.82 (inactive) | 1.49 (inactive) | 0.421 (inactive) | 1.1 (inactive) | -1.39 | -1.19 (inactive) | -3.65 (inactive) | -2.48 | 0.677 | -1.4 | 1.29 | 0.337 | -0.29 | -1.02 | -0.514 (inactive) | -0.307 | -0.699 | 0.789 (inactive)
7 | COCCCNC(=O)[C@@]1(Sc2ccc(C)cc2)CC(=O)N(Cc2cc(C(F)(F)F)cc(C(F)(F)F)c2)[C@@H]1c1ccc(CO)cc1 | 0.154 (inactive) | -0.0559 | 0.603 (inactive) | 0.591 (inactive) | 1.03 (inactive) | 0.302 (inactive) | -0.103 | 0.242 (inactive) | 0.521 (inactive) | 0.581 | 0.285 | -0.515 | 0.584 | 1.35 | 1.42 | 0.967 | 0.895 (inactive) | 0.786 | -0.422 | -1.07 (inactive)
8 | CCOC(=O)C[C@H]1[C@H](OC(=O)c2ccc(-c3ccccc3)cc2)[C@@H](NC(=O)C2CCCCC2)c2cc(OCCCO)ccc2N1C(=O)c1ccccc1 | -0.915 (inactive) | -0.263 | 0.479 (inactive) | 0.705 (inactive) | -0.138 (inactive) | 0.505 (inactive) | 1.09 | 0.169 (inactive) | -0.849 (inactive) | 1.49 | -0.28 | 0.557 | 0.137 | -0.412 | -0.203 | 0.383 | -0.983 (inactive) | 0.115 | -0.101 | -1.01 (inactive)
